Assay results: PubChem BioAssay AID1159580 (chemical genetic matrix, 2015)
Screen size: about 5,500 compounds; about 2,000 (36%) were called active. Inconclusive results (about 18%) are left out. Cut-off read from the data, not from the text of the source: active = normalized growth mostly below about 0.91 (no sharp cut-off); inconclusive = no clear call, values can overlap the other calls; inactive = mostly above about 0.92. Some of the results follow.

Experiment: chemical genetic growth profiling, strain panel (AID 1159580);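 note: tested at 20 µM; growth read once vehicle control cultures reached saturation at 30 °C; 1 = growth at the plate median or of vehicle wells; lower values mean less growth of the strain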
Conditions: growth OD

Measured: normalized growth

Oc1ccc(Cl)cc1
inactive: S. cerevisiae deletion strains, locus YJR075W, strain HOC1, stronger effect = lower value 0.993 | S. cerevisiae deletion strains, locus YKL009W, strain mrt4, stronger effect = lower value 0.972 | S. cerevisiae deletion strains, locus YKL068W, stronger effect = lower value 0.985 | S. cerevisiae deletion strains, locus YKL085W, strain MDH1 (second series), stronger effect = lower value 0.978 | S. cerevisiae deletion strains, locus YKL085W, strain MDH1, stronger effect = lower value 0.978 | S. cerevisiae deletion strains, locus YKL160W, strain elf1, stronger effect = lower value 1.03 | S. cerevisiae deletion strains, locus YKL190W, strain CNB1, stronger effect = lower value 0.993 | S. cerevisiae deletion strains, locus YKR001C, strain vps1, stronger effect = lower value 0.996 | S. cerevisiae deletion strains, locus YKR026C, strain gcn3, stronger effect = lower value 1.02 | S. cerevisiae deletion strains, locus YKR091W, strain srl3, stronger effect = lower value 1.01 | S. cerevisiae deletion strains, locus YLL001W, strain dnm1, stronger effect = lower value 1.02 | S. cerevisiae deletion strains, locus YLL026W, stronger effect = lower value 1.02 | S. cerevisiae deletion strains, locus YLL041C, strain sdh2, stronger effect = lower value 1.01 | S. cerevisiae deletion strains, locus YLR027C, strain aat2, stronger effect = lower value 0.999 | S. cerevisiae deletion strains, locus YLR039C, strain RIC1, stronger effect = lower value 0.983 | S. cerevisiae deletion strains, locus YLR058C, strain SHM2, stronger effect = lower value 0.989 | S. cerevisiae deletion strains, locus YLR102C, strain apc9, stronger effect = lower value 0.976 | S. cerevisiae deletion strains, locus YLR113W, strain HOG1, stronger effect = lower value 1 | S. cerevisiae deletion strains, locus YLR221C, strain rsa3, stronger effect = lower value 1.01 | S. cerevisiae deletion strains, locus YLR258W, strain gsy2, stronger effect = lower value 1 | S. cerevisiae deletion strains, locus YLR262C, strain YPT6 (second series), stronger effect = lower value 1.02 | S. cerevisiae deletion strains, locus YLR262C, strain YPT6, stronger effect = lower value 0.986 | S. cerevisiae deletion strains, locus YLR268W, strain sec22, stronger effect = lower value 0.93 | S. cerevisiae deletion strains, locus YLR320W, strain mms22, stronger effect = lower value 1.03 | S. cerevisiae deletion strains, locus YLR330W, strain CHS5, stronger effect = lower value 0.99 | S. cerevisiae deletion strains, locus YLR342W, strain FKS1 (second series), stronger effect = lower value 0.995 | S. cerevisiae deletion strains, locus YLR342W, strain FKS1, stronger effect = lower value 1.01 | S. cerevisiae deletion strains, locus YLR357W, strain rsc2, stronger effect = lower value 1.04 | S. cerevisiae deletion strains, locus YLR370C, strain arc18, stronger effect = lower value 1.01 | S. cerevisiae deletion strains, locus YLR371W, strain rom2, stronger effect = lower value 0.962 | S. cerevisiae deletion strains, locus YLR384C, strain iki3, stronger effect = lower value 1.01 | S. cerevisiae deletion strains, locus YLR418C, strain cdc73, stronger effect = lower value 0.986 | S. cerevisiae deletion strains, locus YML016C, strain PPZ1, stronger effect = lower value 0.99 | S. cerevisiae deletion strains, locus YML032C, strain rad52, stronger effect = lower value 0.963 | S. cerevisiae deletion strains, locus YML120C, strain ndi1, stronger effect = lower value 1.01 | S. cerevisiae deletion strains, locus YML124C, strain tub3, stronger effect = lower value 0.975 | S. cerevisiae deletion strains, locus YMR058W, strain fet3, stronger effect = lower value 1.01 | S. cerevisiae deletion strains, locus YMR078C, strain ctf18, stronger effect = lower value 0.968 | S. cerevisiae deletion strains, locus YMR125W, strain sto1, stronger effect = lower value 1.01 | S. cerevisiae deletion strains, locus YMR129W, stronger effect = lower value 1.01 | S. cerevisiae deletion strains, locus YMR205C, strain PFK2, stronger effect = lower value 1.03 | S. cerevisiae deletion strains, locus YMR223W, strain ubp8, stronger effect = lower value 1 | S. cerevisiae deletion strains, locus YMR231W, strain pep5, stronger effect = lower value 1.01 | S. cerevisiae deletion strains, locus YMR307W, strain GAS1, stronger effect = lower value 1 | S. cerevisiae deletion strains, locus YNL067W, strain RPL9B, stronger effect = lower value 0.996 | S. cerevisiae deletion strains, locus YNL071W, strain lat1, stronger effect = lower value 1.01 | S. cerevisiae deletion strains, locus YNL128W, strain TEP1, stronger effect = lower value 0.978 | S. cerevisiae deletion strains, locus YNL153C, strain GIM3, stronger effect = lower value 1 | S. cerevisiae deletion strains, locus YNL183C, strain NPR1, stronger effect = lower value 0.941 | S. cerevisiae deletion strains, locus YNL209W, strain ssb2, stronger effect = lower value 1 | S. cerevisiae deletion strains, locus YNL233W, strain BNI4, stronger effect = lower value 0.988 | S. cerevisiae deletion strains, locus YNL248C, strain rpa49, stronger effect = lower value 1 | S. cerevisiae deletion strains, locus YNL250W, strain rad50, stronger effect = lower value 0.97 | S. cerevisiae deletion strains, locus YNL271C, strain bni1, stronger effect = lower value 0.975 | S. cerevisiae deletion strains, locus YNL298W, strain CLA4, stronger effect = lower value 0.971 | S. cerevisiae deletion strains, locus YNL307C, strain MCK1, stronger effect = lower value 0.968 | S. cerevisiae deletion strains, locus YNL322C, strain KRE1 (second series), stronger effect = lower value 1.02 | S. cerevisiae deletion strains, locus YNL322C, strain KRE1, stronger effect = lower value 0.992 | S. cerevisiae deletion strains, locus YNR049C, strain mso1, stronger effect = lower value 1.01 | S. cerevisiae deletion strains, locus YNR052C, strain pop2, stronger effect = lower value 0.973 | S. cerevisiae deletion strains, locus YOL006C, strain TOP1, stronger effect = lower value 1.03 | S. cerevisiae deletion strains, locus YOL012C, strain htz1 0.904 | S. cerevisiae deletion strains, locus YOL147C, strain pex11, stronger effect = lower value 0.986 | S. cerevisiae deletion strains, locus YOR001W, strain rrp6, stronger effect = lower value 0.972 | S. cerevisiae deletion strains, locus YOR061W, strain CKA2, stronger effect = lower value 0.98 | S. cerevisiae deletion strains, locus YOR069W, strain VPS5, stronger effect = lower value 0.989 | S. cerevisiae deletion strains, locus YOR070C, strain gyp1, stronger effect = lower value 1 | S. cerevisiae deletion strains, locus YOR080W, strain dia2, stronger effect = lower value 1.01 | S. cerevisiae deletion strains, locus YOR083W, strain WHI5, stronger effect = lower value 1.02 | S. cerevisiae deletion strains, locus YOR106W, strain vam3, stronger effect = lower value 1.02 | S. cerevisiae deletion strains, locus YOR136W, strain idh2, stronger effect = lower value 0.98 | S. cerevisiae deletion strains, locus YOR144C, strain elg1, stronger effect = lower value 0.978 | S. cerevisiae deletion strains, locus YOR184W, strain ser1, stronger effect = lower value 0.961 | S. cerevisiae deletion strains, locus YOR231W, strain MKK1, stronger effect = lower value 0.979 | S. cerevisiae deletion strains, locus YOR265W, strain rbl2, stronger effect = lower value 1.02 | S. cerevisiae deletion strains, locus YOR270C, strain vph1, stronger effect = lower value 1.02 | S. cerevisiae deletion strains, locus YOR290C, strain snf2, stronger effect = lower value 0.999 | S. cerevisiae deletion strains, locus YOR316C, strain cot1, stronger effect = lower value 0.974 | S. cerevisiae deletion strains, locus YPL051W, strain arl3, stronger effect = lower value 1.01 | S. cerevisiae deletion strains, locus YPL078C, strain atp4, stronger effect = lower value 1.01 | S. cerevisiae deletion strains, locus YPL106C, strain sse1, stronger effect = lower value 1.04 | S. cerevisiae deletion strains, locus YPL240C, strain hsp82, stronger effect = lower value 1.01 | S. cerevisiae deletion strains, locus YPL241C, strain CIN2, stronger effect = lower value 0.997 | S. cerevisiae deletion strains, locus YPL256C, strain CLN2, stronger effect = lower value 0.978 | S. cerevisiae deletion strains, locus YPR119W, strain clb2, stronger effect = lower value 0.98 | S. cerevisiae deletion strains, locus YPR141C, strain kar3, stronger effect = lower value 0.976 | S. cerevisiae deletion strains, locus YPR163C, strain tif3, stronger effect = lower value 0.983 | S. cerevisiae deletion strains, locus YPR167C, strain met16, stronger effect = lower value 0.974 | S. cerevisiae deletion strains, strain wtn01, stronger effect = lower value 0.971 | S. cerevisiae strains, strain wild type, stronger effect = lower value 0.995
